Test results: the supplement of paper PMC11732987, “Enantioselective OTUD7B fragment discovery through chemoproteomics screening and high-throughput optimisation” (Communications Chemistry, 2025)

Tests used:
Assay in all cases: log2 ratio of Biotin-Ahx-Ub-VS probe labelling (fragment/DMSO); higher = less target engagement (more negative = stronger competition), active = hit call of the paper (q ≤ 0.05, log2 ratio ≤ -1)
Conditions in all cases: compound concentration: 200 uM; treatment time: 3 h
[1] = molecular target: T1, USP42 (UniProt Q9H9J4)
T1 sequence (whole entry): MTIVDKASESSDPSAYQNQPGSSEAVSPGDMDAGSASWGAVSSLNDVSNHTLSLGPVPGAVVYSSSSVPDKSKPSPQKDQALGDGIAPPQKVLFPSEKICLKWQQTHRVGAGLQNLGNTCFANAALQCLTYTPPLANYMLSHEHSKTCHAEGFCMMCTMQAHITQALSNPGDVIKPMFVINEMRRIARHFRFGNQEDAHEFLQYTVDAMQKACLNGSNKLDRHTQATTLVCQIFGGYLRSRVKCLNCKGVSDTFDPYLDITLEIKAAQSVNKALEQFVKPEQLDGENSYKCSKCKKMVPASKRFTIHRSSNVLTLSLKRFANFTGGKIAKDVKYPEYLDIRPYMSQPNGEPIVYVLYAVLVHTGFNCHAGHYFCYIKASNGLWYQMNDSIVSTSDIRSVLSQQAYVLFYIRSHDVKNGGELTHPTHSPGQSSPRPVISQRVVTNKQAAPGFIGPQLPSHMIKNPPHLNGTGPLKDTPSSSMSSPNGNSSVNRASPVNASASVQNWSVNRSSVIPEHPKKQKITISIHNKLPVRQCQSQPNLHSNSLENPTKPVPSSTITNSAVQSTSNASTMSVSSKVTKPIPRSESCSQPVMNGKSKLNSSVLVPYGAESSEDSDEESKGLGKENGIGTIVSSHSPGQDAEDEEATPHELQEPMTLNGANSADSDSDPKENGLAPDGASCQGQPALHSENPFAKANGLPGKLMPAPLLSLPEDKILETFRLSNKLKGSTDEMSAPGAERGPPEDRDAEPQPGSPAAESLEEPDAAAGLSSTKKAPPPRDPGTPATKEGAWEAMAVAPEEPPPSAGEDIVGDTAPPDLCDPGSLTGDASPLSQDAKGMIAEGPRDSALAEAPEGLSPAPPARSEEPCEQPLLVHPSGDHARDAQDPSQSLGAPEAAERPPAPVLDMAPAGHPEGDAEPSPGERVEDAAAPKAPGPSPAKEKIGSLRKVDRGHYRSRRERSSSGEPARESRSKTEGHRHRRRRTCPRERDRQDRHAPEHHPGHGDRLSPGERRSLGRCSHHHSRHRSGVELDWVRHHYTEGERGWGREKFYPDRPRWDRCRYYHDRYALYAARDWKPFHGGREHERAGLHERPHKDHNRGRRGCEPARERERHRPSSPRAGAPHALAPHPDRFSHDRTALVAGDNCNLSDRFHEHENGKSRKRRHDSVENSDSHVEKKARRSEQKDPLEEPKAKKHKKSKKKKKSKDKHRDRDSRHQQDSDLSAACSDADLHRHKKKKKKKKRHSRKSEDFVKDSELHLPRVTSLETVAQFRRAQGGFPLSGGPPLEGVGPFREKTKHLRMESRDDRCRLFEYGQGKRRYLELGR
How it was run: (§1)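 Labelled DUBs from HEK293T lysate were NeutrAvidin-enriched, digested with LysC and trypsin, and run by diaPASEF LC-MS/MS. Before that, each 495 µg sample in Tris/CHAPS/IGEPAL buffer with protease inhibitors was treated in triplicate with fragment at 200 µM or vehicle for 3 h, then with Biotin-Ahx-Ub-VS at 0.5 µM final for 1 h. Values are average log2 ratios of fragment over vehicle by unpaired t-test, based on global-median-normalised Spectronaut label-free quantities from proteins with ≥2 unique peptides.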

[2] = molecular target: USP46 (UniProt P62068)
Sequence of USP46 (P62068 whole entry): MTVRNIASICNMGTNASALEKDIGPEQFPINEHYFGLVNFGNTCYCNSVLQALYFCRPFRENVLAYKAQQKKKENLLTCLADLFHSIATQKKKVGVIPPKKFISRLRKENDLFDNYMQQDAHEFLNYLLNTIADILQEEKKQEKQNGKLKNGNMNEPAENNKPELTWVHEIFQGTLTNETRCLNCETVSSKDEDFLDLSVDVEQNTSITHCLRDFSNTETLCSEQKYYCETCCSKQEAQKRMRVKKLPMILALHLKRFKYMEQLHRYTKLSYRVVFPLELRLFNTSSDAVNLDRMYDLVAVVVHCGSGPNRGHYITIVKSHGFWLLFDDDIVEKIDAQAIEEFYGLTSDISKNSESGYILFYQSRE
How it was run: as §1

[3] = molecular target: T2, USP47 (UniProt Q96K76)
T2 sequence (whole entry): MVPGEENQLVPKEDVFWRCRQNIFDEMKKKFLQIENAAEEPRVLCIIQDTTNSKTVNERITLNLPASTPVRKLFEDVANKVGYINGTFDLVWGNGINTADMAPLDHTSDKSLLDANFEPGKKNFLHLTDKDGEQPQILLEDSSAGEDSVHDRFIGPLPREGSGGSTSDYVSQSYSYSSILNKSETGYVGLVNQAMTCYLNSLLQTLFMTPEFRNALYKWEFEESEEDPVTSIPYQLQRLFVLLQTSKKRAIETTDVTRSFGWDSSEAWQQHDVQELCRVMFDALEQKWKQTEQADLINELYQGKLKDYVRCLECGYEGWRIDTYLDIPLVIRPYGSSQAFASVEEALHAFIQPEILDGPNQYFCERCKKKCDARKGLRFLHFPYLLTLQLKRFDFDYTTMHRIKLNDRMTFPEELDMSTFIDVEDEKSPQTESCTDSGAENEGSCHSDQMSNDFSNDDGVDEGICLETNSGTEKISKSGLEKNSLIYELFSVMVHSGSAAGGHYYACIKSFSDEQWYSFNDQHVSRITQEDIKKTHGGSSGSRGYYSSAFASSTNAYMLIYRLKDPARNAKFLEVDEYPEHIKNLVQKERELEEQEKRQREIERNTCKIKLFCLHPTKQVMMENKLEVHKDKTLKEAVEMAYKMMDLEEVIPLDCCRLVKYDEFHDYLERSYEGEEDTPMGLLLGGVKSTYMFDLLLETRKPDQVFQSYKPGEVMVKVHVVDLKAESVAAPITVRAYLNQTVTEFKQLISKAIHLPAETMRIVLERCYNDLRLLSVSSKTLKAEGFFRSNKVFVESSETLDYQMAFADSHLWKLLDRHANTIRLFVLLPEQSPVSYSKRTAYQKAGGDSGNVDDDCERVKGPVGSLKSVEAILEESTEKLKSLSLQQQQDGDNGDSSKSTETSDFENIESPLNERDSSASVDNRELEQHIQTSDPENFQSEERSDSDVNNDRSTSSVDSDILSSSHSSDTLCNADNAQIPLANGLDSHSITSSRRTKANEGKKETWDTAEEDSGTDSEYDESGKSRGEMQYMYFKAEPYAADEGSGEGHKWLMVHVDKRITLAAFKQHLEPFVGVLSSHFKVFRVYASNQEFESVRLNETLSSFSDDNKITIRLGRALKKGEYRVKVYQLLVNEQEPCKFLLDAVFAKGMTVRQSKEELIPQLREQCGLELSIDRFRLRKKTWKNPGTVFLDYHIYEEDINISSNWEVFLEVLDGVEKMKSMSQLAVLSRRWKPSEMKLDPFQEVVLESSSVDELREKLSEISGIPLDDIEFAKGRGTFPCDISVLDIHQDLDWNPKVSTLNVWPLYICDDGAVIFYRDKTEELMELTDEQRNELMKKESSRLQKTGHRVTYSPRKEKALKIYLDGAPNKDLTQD
How it was run: as §1

[4] = molecular target: T3, USP48 (UniProt Q86UV5)
T3 sequence (whole entry): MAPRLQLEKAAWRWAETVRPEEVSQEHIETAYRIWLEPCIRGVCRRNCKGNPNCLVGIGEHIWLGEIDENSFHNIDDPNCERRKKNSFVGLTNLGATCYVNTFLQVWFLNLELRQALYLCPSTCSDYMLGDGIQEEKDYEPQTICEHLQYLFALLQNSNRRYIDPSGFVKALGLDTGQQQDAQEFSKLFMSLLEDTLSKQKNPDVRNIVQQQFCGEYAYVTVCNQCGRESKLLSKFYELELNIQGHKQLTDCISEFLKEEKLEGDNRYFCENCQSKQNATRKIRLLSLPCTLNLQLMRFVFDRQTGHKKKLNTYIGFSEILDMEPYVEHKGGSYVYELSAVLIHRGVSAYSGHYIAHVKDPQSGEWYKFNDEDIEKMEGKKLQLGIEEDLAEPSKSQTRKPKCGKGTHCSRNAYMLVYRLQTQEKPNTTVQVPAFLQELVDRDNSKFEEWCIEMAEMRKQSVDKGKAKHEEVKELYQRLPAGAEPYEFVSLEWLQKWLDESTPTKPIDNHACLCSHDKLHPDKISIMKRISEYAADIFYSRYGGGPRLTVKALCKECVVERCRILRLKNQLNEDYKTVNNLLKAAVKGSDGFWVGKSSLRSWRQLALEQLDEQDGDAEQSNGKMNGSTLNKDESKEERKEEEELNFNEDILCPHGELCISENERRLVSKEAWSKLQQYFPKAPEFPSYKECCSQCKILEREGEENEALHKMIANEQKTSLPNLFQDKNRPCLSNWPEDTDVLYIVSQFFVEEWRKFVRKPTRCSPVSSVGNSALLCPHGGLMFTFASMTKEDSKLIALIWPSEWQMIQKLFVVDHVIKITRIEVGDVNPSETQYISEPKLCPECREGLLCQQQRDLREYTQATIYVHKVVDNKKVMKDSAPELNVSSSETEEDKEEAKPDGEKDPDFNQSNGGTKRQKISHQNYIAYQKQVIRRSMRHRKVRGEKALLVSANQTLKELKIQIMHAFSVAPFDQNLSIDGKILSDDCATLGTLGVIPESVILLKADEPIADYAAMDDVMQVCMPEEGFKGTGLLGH
How it was run: as §1

[5] = molecular target: T4, USP5 (UniProt P45974)
T4 sequence (whole entry): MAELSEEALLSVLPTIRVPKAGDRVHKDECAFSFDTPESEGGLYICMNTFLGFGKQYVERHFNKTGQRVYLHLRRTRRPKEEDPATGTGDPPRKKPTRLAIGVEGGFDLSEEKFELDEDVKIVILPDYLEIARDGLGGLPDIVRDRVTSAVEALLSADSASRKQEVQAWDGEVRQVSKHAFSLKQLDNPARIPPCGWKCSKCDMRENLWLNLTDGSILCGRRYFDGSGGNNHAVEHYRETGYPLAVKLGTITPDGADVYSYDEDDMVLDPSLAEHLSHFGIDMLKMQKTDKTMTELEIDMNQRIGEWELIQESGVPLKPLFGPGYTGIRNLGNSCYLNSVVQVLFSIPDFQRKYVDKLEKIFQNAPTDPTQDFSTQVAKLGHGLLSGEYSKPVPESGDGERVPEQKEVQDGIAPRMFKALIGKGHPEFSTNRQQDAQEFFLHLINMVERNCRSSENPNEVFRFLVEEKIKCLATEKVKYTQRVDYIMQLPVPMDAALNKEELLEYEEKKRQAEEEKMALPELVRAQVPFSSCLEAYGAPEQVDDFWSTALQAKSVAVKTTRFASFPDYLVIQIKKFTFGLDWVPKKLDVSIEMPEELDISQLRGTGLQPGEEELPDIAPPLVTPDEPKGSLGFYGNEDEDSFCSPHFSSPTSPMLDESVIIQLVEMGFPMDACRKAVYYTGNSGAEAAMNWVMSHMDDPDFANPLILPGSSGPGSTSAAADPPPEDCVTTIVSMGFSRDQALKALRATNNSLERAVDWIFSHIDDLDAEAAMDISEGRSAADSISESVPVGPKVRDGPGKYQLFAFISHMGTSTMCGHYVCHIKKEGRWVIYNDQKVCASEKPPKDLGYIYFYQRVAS
How it was run: as §1

[6] = molecular target: USP54 (UniProt Q70EL1)
Sequence of USP54 (Q70EL1 whole entry): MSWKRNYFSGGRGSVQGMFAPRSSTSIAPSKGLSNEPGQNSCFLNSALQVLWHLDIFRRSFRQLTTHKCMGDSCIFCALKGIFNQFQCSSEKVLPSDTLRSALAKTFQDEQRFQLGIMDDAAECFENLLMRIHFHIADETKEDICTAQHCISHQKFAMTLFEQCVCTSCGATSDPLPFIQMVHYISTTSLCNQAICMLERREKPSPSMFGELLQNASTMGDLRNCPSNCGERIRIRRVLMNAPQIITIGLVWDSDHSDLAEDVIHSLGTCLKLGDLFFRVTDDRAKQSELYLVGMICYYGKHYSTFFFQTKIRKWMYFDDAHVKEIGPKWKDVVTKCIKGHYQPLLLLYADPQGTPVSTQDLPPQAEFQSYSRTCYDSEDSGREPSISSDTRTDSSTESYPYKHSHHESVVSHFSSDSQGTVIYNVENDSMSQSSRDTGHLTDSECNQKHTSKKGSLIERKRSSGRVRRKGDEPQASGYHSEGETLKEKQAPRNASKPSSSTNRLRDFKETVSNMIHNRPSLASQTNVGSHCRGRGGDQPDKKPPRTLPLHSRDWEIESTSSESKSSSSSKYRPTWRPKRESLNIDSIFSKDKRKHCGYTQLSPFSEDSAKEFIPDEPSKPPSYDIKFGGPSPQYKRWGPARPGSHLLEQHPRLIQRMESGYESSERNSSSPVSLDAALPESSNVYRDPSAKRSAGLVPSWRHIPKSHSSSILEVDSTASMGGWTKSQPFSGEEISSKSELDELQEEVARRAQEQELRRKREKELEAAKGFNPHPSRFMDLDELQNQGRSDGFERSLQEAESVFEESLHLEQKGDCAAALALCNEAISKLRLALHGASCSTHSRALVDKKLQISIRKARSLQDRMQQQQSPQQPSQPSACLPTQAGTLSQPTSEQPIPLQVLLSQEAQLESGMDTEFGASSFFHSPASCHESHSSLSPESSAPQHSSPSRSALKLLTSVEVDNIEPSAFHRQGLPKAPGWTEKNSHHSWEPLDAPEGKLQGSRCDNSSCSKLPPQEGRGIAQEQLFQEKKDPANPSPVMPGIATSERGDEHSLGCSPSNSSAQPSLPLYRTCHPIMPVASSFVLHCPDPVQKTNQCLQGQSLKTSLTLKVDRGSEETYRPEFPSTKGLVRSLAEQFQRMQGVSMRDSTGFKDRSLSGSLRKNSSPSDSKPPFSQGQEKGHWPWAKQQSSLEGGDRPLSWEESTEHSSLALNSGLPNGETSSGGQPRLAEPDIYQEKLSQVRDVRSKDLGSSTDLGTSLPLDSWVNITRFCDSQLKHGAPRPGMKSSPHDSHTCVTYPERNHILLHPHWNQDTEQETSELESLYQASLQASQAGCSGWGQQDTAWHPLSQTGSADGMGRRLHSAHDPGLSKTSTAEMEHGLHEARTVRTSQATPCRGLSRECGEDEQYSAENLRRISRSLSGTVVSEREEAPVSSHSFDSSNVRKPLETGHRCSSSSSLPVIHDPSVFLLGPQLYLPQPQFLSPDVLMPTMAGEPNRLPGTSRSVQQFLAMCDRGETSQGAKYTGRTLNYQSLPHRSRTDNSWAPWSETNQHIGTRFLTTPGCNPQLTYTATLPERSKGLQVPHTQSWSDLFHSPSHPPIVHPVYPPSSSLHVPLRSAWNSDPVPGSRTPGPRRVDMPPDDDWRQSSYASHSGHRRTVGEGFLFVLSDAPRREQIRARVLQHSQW
How it was run: as §1

[7] = molecular target: USP7 (UniProt Q93009)
How it was run: as §1

[8] = molecular target: T5, USP8 (UniProt P40818)
T5 sequence (whole entry): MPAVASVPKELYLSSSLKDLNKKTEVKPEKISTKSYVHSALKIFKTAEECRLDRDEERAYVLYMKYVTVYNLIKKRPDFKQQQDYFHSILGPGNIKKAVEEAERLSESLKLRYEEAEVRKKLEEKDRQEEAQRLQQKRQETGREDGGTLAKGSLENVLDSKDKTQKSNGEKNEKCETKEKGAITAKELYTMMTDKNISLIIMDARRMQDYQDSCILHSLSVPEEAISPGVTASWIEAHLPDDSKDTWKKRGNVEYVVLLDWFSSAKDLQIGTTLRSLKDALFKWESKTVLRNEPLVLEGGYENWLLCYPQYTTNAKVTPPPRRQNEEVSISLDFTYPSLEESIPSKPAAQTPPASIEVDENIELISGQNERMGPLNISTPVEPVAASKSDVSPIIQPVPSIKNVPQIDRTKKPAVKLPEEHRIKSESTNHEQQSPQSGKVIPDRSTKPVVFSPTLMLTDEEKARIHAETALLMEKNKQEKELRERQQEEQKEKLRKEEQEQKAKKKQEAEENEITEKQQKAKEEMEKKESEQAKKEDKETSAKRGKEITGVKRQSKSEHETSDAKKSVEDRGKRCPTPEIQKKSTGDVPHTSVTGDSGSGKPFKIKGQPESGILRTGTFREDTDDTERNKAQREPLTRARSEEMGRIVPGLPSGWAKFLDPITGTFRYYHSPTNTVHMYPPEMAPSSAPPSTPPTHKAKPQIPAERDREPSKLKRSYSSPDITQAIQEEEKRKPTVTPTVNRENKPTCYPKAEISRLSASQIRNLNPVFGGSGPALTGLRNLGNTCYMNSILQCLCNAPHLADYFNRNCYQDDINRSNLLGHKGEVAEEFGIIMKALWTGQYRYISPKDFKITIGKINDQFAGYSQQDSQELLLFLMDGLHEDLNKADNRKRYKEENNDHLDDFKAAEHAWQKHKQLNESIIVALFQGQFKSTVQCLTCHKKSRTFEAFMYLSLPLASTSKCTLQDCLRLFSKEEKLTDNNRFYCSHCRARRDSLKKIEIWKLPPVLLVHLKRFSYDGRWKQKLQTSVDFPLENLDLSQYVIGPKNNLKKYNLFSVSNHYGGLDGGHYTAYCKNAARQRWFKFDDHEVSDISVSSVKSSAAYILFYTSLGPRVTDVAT
How it was run: as §1

[9] = molecular target: USP9X (UniProt Q93008)
Sequence of USP9X (Q93008 whole entry): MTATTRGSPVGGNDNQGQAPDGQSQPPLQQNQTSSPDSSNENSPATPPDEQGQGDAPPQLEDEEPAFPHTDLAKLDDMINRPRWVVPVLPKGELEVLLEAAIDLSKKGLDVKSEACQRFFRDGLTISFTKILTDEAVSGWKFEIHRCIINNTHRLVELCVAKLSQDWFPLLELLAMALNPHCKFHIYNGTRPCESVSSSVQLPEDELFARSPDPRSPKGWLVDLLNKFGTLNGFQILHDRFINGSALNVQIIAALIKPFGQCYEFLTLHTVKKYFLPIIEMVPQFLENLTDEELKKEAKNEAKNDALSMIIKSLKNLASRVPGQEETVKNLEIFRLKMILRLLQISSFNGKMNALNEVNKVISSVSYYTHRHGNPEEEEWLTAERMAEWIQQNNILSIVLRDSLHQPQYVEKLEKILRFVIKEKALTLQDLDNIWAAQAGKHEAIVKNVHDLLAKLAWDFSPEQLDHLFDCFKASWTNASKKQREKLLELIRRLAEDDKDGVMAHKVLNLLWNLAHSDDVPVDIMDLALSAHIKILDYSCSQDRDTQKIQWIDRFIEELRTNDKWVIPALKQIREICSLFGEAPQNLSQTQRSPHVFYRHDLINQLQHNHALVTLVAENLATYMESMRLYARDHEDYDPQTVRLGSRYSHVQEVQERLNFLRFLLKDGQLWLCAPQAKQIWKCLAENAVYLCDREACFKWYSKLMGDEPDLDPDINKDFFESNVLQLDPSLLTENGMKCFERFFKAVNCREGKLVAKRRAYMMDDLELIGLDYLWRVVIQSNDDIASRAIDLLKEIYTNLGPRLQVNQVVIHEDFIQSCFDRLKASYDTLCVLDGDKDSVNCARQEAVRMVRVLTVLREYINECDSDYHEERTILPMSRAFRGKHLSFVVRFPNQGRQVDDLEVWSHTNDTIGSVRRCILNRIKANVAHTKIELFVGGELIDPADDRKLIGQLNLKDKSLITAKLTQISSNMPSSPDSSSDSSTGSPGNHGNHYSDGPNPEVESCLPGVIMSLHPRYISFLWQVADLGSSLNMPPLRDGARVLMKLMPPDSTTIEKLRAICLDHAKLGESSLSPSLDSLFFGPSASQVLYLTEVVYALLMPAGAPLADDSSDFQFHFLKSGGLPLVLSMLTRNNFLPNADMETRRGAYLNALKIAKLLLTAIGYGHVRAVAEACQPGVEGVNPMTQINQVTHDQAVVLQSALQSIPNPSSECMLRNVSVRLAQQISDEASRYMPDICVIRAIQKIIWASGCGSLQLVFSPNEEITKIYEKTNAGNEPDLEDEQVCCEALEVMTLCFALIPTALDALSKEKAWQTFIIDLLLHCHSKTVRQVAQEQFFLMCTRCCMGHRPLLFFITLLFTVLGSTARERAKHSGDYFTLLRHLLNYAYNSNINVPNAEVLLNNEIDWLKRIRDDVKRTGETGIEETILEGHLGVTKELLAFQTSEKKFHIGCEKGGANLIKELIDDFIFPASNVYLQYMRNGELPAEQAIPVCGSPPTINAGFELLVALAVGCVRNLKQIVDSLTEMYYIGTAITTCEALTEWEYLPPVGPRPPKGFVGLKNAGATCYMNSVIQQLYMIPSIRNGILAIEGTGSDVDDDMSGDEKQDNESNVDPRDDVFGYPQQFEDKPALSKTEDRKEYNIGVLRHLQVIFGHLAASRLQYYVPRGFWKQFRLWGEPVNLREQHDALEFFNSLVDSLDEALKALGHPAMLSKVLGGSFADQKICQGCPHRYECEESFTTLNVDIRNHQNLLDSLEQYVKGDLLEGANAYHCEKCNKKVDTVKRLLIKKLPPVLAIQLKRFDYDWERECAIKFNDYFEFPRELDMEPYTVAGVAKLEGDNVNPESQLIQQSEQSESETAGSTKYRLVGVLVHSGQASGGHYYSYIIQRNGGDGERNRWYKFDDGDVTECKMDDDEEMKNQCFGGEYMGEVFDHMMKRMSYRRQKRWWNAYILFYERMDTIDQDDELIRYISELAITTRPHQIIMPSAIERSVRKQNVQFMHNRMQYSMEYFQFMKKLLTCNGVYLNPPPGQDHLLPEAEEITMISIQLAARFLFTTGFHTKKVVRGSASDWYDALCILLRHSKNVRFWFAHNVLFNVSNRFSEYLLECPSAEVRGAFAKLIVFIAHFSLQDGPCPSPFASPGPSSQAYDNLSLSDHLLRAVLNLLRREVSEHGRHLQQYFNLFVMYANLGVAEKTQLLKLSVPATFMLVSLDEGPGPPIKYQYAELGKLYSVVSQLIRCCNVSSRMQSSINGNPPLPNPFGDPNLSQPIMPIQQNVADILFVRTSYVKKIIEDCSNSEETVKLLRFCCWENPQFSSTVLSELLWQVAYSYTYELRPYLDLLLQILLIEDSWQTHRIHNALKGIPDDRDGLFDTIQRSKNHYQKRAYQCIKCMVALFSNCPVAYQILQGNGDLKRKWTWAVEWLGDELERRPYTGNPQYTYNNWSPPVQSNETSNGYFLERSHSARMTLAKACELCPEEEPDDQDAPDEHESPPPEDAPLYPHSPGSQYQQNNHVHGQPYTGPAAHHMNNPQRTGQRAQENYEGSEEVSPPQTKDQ
How it was run: as §1

[10] = molecular target: UniProt O00487
Sequence of UniProt O00487 (O00487 whole entry): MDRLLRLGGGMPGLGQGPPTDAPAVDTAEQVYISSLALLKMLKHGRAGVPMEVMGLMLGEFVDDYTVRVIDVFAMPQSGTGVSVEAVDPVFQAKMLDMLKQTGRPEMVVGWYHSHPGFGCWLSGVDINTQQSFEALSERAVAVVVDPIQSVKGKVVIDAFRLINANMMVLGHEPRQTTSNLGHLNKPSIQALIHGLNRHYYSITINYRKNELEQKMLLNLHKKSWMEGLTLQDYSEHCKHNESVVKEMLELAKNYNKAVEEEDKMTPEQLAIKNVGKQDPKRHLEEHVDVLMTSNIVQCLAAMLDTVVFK
How it was run: as §1

Measured: log2 ratio of Biotin-Ahx-Ub-VS probe labelling

O=C(CCl)N1CCCC2CCCCC21 (stereo not given)
inactive: [1] 0.484 | [2] -0.132 | [3] -0.696 | [4] -0.516 | [5] 0.0316 | [6] 0.268 | [7] -0.486 | [8] -0.0438 | [9] -0.183 | [10] -0.107

Cc1ccc(C(=O)NCCNC(=O)CCl)cc1
inactive: [1] -0.216 | [2] 0.0112 | [3] -0.158 | [4] -0.318 | [5] -0.123 | [6] 0.576 | [7] -0.262 | [8] -0.271 | [9] -0.316 | [10] -0.0816

O=C(CCl)N1CCC(S(=O)(=O)c2ccc(F)cc2)CC1
inactive: [1] -0.133 | [2] -0.0321 | [3] -0.145 | [4] -0.355 | [5] 0.248 | [6] 0.501 | [7] -0.535 | [8] -0.0595 | [9] -0.118 | [10] 0.043
